Common to all, as to experiment: cross-link between two proteins; cross-linking mass spectrometry
The target in assay [1] is 26S proteasome regulatory subunit RPN5 (UniProt Q12250).
Assay [2] has as its target 26S proteasome regulatory subunit RPN6 (UniProt Q12377).
Assay [3] has as its target 26S proteasome regulatory subunit RPN8 (UniProt Q08723).
For assay [4], the target named is 26S proteasome regulatory subunit RPN7 (UniProt Q06103).
Assay [5] addresses Ubiquitin C-terminal hydrolase RPN11 (UniProt P43588).
For assay [6], the target named is 26S proteasome regulatory subunit RPN3 (UniProt P40016).
Chain of 26S proteasome regulatory subunit RPN3 (P40016 whole entry): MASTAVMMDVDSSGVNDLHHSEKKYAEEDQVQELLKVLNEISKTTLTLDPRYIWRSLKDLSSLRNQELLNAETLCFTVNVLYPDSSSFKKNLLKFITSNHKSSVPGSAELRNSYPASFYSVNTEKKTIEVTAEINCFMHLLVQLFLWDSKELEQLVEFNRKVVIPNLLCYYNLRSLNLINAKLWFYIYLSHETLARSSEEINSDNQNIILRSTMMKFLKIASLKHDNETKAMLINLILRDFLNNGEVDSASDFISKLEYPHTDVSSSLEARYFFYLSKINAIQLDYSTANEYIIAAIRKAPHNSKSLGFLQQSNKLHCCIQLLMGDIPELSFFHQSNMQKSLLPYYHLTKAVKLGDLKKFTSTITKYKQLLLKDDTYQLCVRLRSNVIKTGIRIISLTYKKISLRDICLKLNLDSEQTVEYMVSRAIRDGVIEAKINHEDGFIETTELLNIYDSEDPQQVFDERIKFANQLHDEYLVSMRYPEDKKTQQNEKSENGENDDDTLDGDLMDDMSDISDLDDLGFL

Chain of 26S proteasome regulatory subunit RPN5 (Q12250 whole entry): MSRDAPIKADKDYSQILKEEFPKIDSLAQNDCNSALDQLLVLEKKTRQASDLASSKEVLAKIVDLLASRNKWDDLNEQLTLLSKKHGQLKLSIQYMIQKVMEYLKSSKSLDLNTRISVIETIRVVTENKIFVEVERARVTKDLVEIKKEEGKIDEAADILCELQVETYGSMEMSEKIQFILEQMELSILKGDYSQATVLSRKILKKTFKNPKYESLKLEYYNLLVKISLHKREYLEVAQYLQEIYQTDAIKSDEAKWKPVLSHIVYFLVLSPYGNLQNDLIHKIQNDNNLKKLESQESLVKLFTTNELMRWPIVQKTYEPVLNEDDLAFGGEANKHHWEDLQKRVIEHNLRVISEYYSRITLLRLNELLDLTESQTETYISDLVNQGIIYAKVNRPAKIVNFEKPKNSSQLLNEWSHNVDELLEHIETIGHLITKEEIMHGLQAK
Chain of 26S proteasome regulatory subunit RPN8 (Q08723 whole entry): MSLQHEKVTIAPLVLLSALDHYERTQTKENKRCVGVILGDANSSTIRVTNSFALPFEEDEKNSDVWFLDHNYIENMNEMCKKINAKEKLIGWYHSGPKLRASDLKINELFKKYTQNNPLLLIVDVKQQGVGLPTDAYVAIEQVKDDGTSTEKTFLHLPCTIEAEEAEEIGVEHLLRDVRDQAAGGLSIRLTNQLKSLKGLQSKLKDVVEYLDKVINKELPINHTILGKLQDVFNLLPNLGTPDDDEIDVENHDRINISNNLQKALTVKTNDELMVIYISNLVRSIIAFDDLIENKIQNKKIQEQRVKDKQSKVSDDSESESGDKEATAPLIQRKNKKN
Chain of 26S proteasome regulatory subunit RPN6 (Q12377 whole entry): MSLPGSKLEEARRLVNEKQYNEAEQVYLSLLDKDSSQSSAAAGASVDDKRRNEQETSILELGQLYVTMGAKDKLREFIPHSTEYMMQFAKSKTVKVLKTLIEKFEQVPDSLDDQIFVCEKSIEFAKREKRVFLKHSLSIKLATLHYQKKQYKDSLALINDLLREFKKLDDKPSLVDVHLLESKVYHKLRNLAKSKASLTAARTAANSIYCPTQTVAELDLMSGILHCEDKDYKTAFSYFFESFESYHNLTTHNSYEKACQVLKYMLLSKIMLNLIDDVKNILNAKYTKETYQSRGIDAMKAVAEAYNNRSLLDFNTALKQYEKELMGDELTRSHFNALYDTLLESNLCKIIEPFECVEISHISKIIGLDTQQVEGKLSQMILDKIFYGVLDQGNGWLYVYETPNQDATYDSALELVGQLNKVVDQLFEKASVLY
Chain of Ubiquitin C-terminal hydrolase RPN11 (P43588 whole entry): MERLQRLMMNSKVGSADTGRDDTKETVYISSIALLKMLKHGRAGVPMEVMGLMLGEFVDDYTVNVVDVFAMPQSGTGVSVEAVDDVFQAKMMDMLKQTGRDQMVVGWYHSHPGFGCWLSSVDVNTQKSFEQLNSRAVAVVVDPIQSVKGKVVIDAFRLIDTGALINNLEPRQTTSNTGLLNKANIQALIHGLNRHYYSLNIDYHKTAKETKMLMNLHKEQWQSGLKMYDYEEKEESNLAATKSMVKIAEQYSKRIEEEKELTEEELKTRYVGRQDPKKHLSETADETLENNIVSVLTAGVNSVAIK
Chain of 26S proteasome regulatory subunit RPN7 (Q06103 whole entry): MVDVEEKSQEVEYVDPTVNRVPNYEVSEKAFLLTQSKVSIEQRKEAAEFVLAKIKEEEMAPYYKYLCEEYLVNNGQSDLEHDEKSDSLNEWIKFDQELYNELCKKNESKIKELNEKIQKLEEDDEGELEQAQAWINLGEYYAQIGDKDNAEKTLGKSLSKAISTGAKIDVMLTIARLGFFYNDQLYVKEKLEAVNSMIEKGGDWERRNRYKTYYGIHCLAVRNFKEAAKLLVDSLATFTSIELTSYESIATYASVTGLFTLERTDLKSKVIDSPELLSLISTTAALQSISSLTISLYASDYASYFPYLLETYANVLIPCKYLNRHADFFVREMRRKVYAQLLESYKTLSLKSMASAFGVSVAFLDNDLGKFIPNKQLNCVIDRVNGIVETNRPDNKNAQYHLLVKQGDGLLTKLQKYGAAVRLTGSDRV

Regarding “26S proteasome regulatory subunit RPN7, Q06103”, the “listed as a hit” value in assay [1], in assay [2] and in assay [3] was “yes” in each case.

“26S proteasome regulatory subunit RPN3, P40016”: the “listed as a hit” value in assay [4], in assay [3] and in assay [5] was “yes” throughout.

For “26S proteasome complex subunit SEM1, O94742”, the “listed as a hit” value in assay [6], in assay [3] and in assay [5] was “yes” each time.

Take “26S proteasome regulatory subunit RPN5, Q12250”: the “listed as a hit” value in assay [2] is “yes”.

Regarding “Ubiquitin C-terminal hydrolase RPN11, P43588”, the “listed as a hit” value in assay [1], in assay [2] and in assay [4] was “yes” in each case.

In the case of “26S proteasome regulatory subunit RPN9, Q04062”, the “listed as a hit” value in assay [1] and in assay [3] was “yes” throughout.

For the substance “26S proteasome regulatory subunit RPN8, Q08723”, the “listed as a hit” value in assay [1] and in assay [2] was “yes” each time.

Values taken from publication PMC4601081.
